The record followed here is PubChem BioAssay (NCATS).

Test [1] can be described thus: Viability qHTS for spleen associated tyrosine kinase inhibitor (SYKi) naive MV4-11 cells (AID 1963823). Also: nearly all actives have a fitted effect of over 40% in size. In a few lines: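 qHTS, SYK inhibitor-naive MV4-11; 500 cells/well; 72 hr compound exposure, 37 C; CellTiter-Glo added, 10 min RT; luminescence read.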
For orientation: qHTS replaces the single test concentration by a dilution series.

Test [2] is described as follows: Viability qHTS for spleen associated tyrosine kinase inhibitor (SYKi) drug resistant MV4-11 cells (AID 1963824). Also: nearly all actives have a fitted effect of over 35% in size. A digest of the protocol: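 CellTiter-Glo luminescence, read 10 min after reagent addition, reports viability after a 72 hr compound exposure. Cells are an MV4-11 line made resistant to SYK inhibition, seeded at 500 per well onto compound-containing plates.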

Test [3] can be described thus: Quantitative highthroughput screen to assess conditional lethalithy of NOMO1 cells grown in RPMI1640 with untreated serum (RPMI+s) (AID 1963876). Also: nearly all actives have a fitted effect of over 35% in size.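 As to Viability: 100% = DMSO wells and 0% = empty wells without cells.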 In a few lines: (§1)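 Each medium arm—HPLM with 10% dialyzed FBS, or RPMI1640 with 5 mM glucose and 10% untreated or dialyzed FBS—was screened against an 11-point, 3-fold compound titration for 48 h at 37 °C, with CellTiter-Glo luminescence as endpoint.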

Test [4] in a line: Quantitative highthroughput screen to assess conditional lethalithy of NOMO1 cells grown in RPMI1640 with dialyzed fetal bovine serum (RPMI+ds) (AID 1963877). Also: nearly all actives have a fitted effect of over 30% in size.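 As to Viability: series mostly up to about 46 µM; 100% = DMSO control wells and 0% = empty wells.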 A digest of the protocol: as §1
Test [5] in a line: Quantitative highthroughput screen to assess conditional lethalithy of NOMO1 cells grown in Human Plasma-Like Medium with dialyzed fetal bovine serum (HPLM+ds) (AID 1963878). Also: nearly all actives have a fitted effect of over 35% in size.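 As to Viability: 100% = DMSO wells and 0% = empty wells on each plate.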 In a few lines: as §1
Test [6] can be described thus: Quantitative highthroughput screen to assess conditional lethalithy of P12 Ichikawa cells grown in Human Plasma-Like Medium with dialyzed fetal bovine serum (HPLM+ds) (AID 1963879). Also: nearly all actives have a fitted effect of over 35% in size. As to Viability: series mostly up to about 46 µM. The note with it: Potency: viability. In a few lines: as §1
Test [7] in a line: Quantitative highthroughput screen to assess conditional lethalithy of P12 Ichikawa cells grown in RPMI1640 with dialyzed fetal bovine serum (RPMI+ds) (AID 1963880). Also: nearly all actives have a fitted effect of over 35% in size.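 As to Viability: 100% = DMSO wells and 0% = empty wells on each plate.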 The settings on record: Potency: P12-Ichikawa viability. In a few lines: as §1
Test [8] is described as follows: Quantitative highthroughput screen to assess conditional lethalithy of P12 Ichikawa cells grown in RPMI1640 with untreated serum (RPMI+s) (AID 1963881). Also: nearly all actives have a fitted effect of over 35% in size.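 As to Viability: series mostly up to about 46 µM; 100% = DMSO wells and 0% = empty wells without cells.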 The note with it: Potency: viability. In a few lines:
as §1

The nature of test [9]: Quantitative highthroughput screen to assess conditional lethalithy of SEM cells grown in Human Plasma-Like Medium with dialyzed fetal bovine serum (HPLM+ds) (AID 1963882). Also: nearly all actives have a fitted effect of over 35% in size. As to Viability: series mostly up to about 46 µM. A digest of the protocol:
as §1

The nature of test [10]: Quantitative highthroughput screen to assess conditional lethalithy of SEM cells grown in RPMI1640 with unreated serum (RPMI+s) (AID 1963883). Also: nearly all actives have a fitted effect of over 35% in size.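 As to Viability: 100% = DMSO wells and 0% = empty wells without cells.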 In a few lines:
as §1

Test [11] is described as follows: Quantitative highthroughput screen to assess conditional lethalithy of SEM cells grown in RPMI1640 with dialyzed fetal bovine serum (RPMI+ds) (AID 1963884). Also: nearly all actives have a fitted effect of over 35% in size.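 As to Viability: series mostly up to about 46 µM; 100% = DMSO control wells and 0% = empty wells without cells.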 A digest of the protocol: as §1
A short description of test [12]: Cellular viability qHTS for adrenocortical cancer (ACC) cell line SW-13 (AID 1963989). Also: nearly all actives have a fitted effect of over 65% in size.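 As to activity (max response): cells grown in serum-free medium with ITS supplement; % is scaled to controls: 0 for no effect and ±100 for the full control effect.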 The settings on record: SW-13 ACC cells viability, CellTiter-Glo, 48 h; activity (max response): active compounds read low. A digest of the protocol:
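Compound titrations (up to 46 uM final, in DMSO) were applied to SW-13 cells for 48 h at 37C/5% CO2. Reading used CellTiter-Glo after 20 min at room temperature; fitted curves yielded IC50 and efficacy.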

Test [13] is described as follows: Cellular viability qHTS for adrenocortical cancer (ACC) cell line NCI-H295R (AID 1963990). Also: nearly all actives have a fitted effect of over 60% in size. A digest of the protocol:
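Readout: CellTiter-Glo luminescence, 20 min RT. Exposure: 48 h, 37C/5% CO2. Cells: NCI-H295R, ITS-DMEM serum-free. Range: up to 46 uM. Analysis: 4PL fit, IC50 plus efficacy.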

Where “and” joins values, the source holds several entries; their conditions need not be identical. Identical values can stand only once. Results filed as inconclusive are left out. Values without a mark were called inactive. Calls of active or inactive are those of the source. Calls follow the shape of the dose curve; as a rule, active = well fitted curve in the direction sought with a large enough effect; inconclusive = small, poorly fitted or top-dose-only effect, or another doubt; inactive = no such curve, though single readings can be large; an effect the other way counts as inactive or inconclusive.
Potency is read from the fitted curve at half-maximal effect.

With `CN1CC(=O)NC1=NC(=O)Nc1cccc(Cl)c1`, the Potency result in test [1], in test [2], in test [3], in test [4], in test [5] and in [6] was “inactive” throughout. Further, the Potency result in test [7], in test [8], in test [9], in test [10], in [11] and in [13] was “inactive” throughout. Moreover, in [12], the activity (max response) is -5.87%.

Take `CC(C)NCC(O)c1ccc(NS(C)(=O)=O)cc1` (configuration not stated): the Potency entry in test [1], in test [2], in test [3], in test [4], in [5] and in test [6] was “inactive” throughout. The Potency result in test [7], in [8], in test [9], in test [10], in test [11] and in [13] was “inactive” in each case. Moreover, the activity (max response) in [12] is 2.53%.

For `CC(C)(N)c1ccc(-c2nc3ccccc3nc2-c2ccccc2)cc1`, the Potency in [1] is 9.2 µM (active); in test [2] it was 14.8 µM (active); in test [3] it was 74.3 nM (active); in test [4] it was 83.3 nM (active); in [5], 23.5 nM (active); in [6] it was 23.5 nM (active). The Potency in test [7] is 74.3 nM (active); in [8], 93.5 nM (active); in test [9] it was 46.9 nM (active); in [10], 14.8 nM (active); in test [11], 33.2 nM (active). The activity (max response) in [12] was -5.56%.

Turning to `Cc1ccc(CN2CCNCC2)cc1NC(=O)CNc1ccc(F)c(F)c1`, the Potency entry in [1], in test [2], in [3], in test [4], in [5] and in test [6] was “inactive” throughout. For the same molecule, the Potency result in test [7], in test [8], in test [9], in test [10], in test [11] and in [13] was “inactive” in each case. Moreover, the activity (max response) in test [12] was 11.8%.

Turning to `CC1=CC(=O)C(=C(C)C)CC2C1CCC2(C)O` (configuration not stated), the Potency entry in [1] and in test [2] was “inactive” in each case.

On to `CC(C)=CCCC1(C)Oc2cc3c(c4c2C2C(O4)C(C)(O)CCC21)CN(C(CCC(=O)O)C(=O)O)C3=O` (configuration not stated), for which the Potency result in test [1] and in [2] was “inactive” each time.

In the case of `CC(C)(C)c1cc(C(C)(C)C)c(NC(=O)c2c[nH]c3ccccc3c2=O)cc1O`, the Potency in test [1] was 11.8 µM (active); in test [2], 7.42 µM (active); in [12] it was 6310 nM (active); in test [13] it was 7080 nM (active). Also, the Potency entry in test [3], in [4], in test [5], in test [6], in test [7] and in test [8] was “inactive” each time. The Potency entry in test [9], in [10] and in test [11] was “inactive” each time.

Consider `CCC(=O)NCC[C@@H]1CCc2ccc3c(c21)CCO3`, for which the Potency entry in [1], in test [2], in [3], in test [4], in [5] and in test [6] was “inactive” each time. Moreover, the Potency entry in test [7] and in test [8] was “inactive” each time. Also, the results for the Potency in test [9], in [10] and in [11] were 3320 nM (active), 5260 nM (active) and 5260 nM (active), respectively. Moreover, the activity (max response) in [12] is -6.57%.

On to `Cc1cnc(C(=O)O)c[n+]1[O-]`, for which the Potency result in test [1], in [2], in [3], in test [4], in test [5] and in test [6] was “inactive” in each case. Also, the Potency result in test [7], in [8], in test [9], in test [10], in test [11] and in [13] was “inactive” throughout. The activity (max response) in test [12] was -15.7%.

In the case of `COc1ccc(C2CC(c3ccccc3)=NN2c2ccc(S(N)(=O)=O)cc2)cc1` (configuration not stated), the Potency is 20.9 µM (active) in test [1]; 18.6 µM (active) in [2]; 4180 nM (active) in [3]; 4180 nM (active) in [4]; 2640 nM (active) in test [5]; 6620 nM (active) in [6]. Further, the Potency is 3720 nM (active) in [7]; 4180 nM (active) in test [8]; 2350 nM (active) in test [9]; 1180 nM (active) in [10]; 1660 nM (active) in test [11].

Consider `O=C(O)C[C@H]1CCC(=O)[C@@H]1C/C=C\CCO`, for which the Potency entry in test [1] and in test [2] was “inactive” throughout.

As to `CN1CCN(c2cccc(Nc3nc4c(-c5ccc(S(C)(=O)=O)cc5)cccn4n3)c2)CC1`, the Potency in [1] is 146 nM (active) and 132 nM (active); in [2], 130 nM (active) and 296 nM (active). For the same molecule, the Potency result in test [3] is “inactive”.

Regarding `CC(C#N)C(C)O[C@@H]1O[C@H](CO)[C@@H](O)[C@H](O)[C@H]1O` (some centres not stated), the Potency result in test [1] and in [2] was “inactive” each time.

For the molecule `C[C@@H]1C(=O)O[C@H]2CC34[C@H]5C[C@@H](C(C)(C)C)C36[C@H](OC(=O)[C@@H]6O)O[C@@]4(C(=O)O5)[C@]21O` (some centres not stated), the Potency entry in test [1], in test [2], in [3], in test [4], in test [5] and in [6] was “inactive” throughout. The Potency entry in [7], in [8], in test [9], in [10], in [11] and in test [13] was “inactive” in each case. In addition, the activity (max response) in test [12] is -23.3%.

As to `C[N+]1(C)[C@@H]2C[C@@H](OC(=O)C(O)(c3cccs3)c3cccs3)C[C@H]1[C@@H]1O[C@@H]12`, the Potency entry in test [1], in [2], in [3], in test [4], in [5] and in test [6] was “inactive” each time. Besides, the Potency entry in [7], in [8], in test [9], in test [10] and in test [11] was “inactive” in each case.

On to `COc1ccc(Cn2ccc3ccc(C(=O)NO)cc32)cc1`, for which the Potency in [1] was 14.8 µM (active); in test [2], 20.6 µM (active) and 18.6 µM (active). In addition, the Potency result in [3] was “inactive”.

`COc1cccc([C@@H](C)NCCCc2ccccc2Cl)c1`: the Potency in test [1] and in test [2] was 14.8 µM (active) throughout. Further, the Potency result in [3], in [4], in test [5], in test [6], in test [7] and in test [8] was “inactive” in each case. The Potency result in [9], in [10] and in [11] was “inactive” throughout.

Take `CCN(CC)CCOc1ccc(Nc2ncc3cc(-c4c(Cl)cccc4Cl)c(=O)n(C)c3n2)cc1`: the Potency in [1] was 0.0661 µM (active); in test [2], 0.118 µM (active); in test [3] it was 2640 nM (active); in test [4] it was 2960 nM (active); in [5], 2640 nM (active); in test [6], 3720 nM (active). The Potency in test [7] was 3320 nM (active); in test [8], 2960 nM (active); in [9] it was 1660 nM (active); in test [10], 1050 nM (active); in [11] it was 2350 nM (active); in test [12], 1000 nM (active). In [13], the Potency was 794 nM (active).
